Compound activity from PubChem.
NCOA1 inh: human NCOA1 inhibition; 360,000 tested, 0.12% active; HEK293 GAL4-SRC1 luciferase reporter, luminescence; inhibition, % at 3.6 µM;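 active = inhibition above the campaign mean plus 3 SD, with each screening campaign given its own cutoff, cut at about 60% in these data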;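 note: 0% = DMSO treated cells and 100% = gossypol at 36 µM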
NCOA3 inh: human NCOA3 inhibition. HEK293 GAL4-SRC3 luciferase reporter, luminescence. inhibition, % at 3.6 µM. 360,000 tested, 0.17% active. AID 588352;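 active = inhibition above a per-campaign cutoff, the mean of all compounds plus 3 SD, cut at about 60% in these data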;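 note: 0% = DMSO-treated cells and 100% = gossypol-treated cells at 36 µM; higher means less SRC3-driven luciferase light from the GAL4 reporter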
NR5A2 inv ag: NR5A2 inverse agonism in reporter assay. inhibition, % at 3.6 µM. 360,000 tested, 0.13% active. AID 602396. HEK293T StAR-luciferase reporter, LRH-1 transfected, 24 h;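 active = inhibition above the mean inhibition of all tested compounds plus 3 SD, cut at about 73% in these data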;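 note: 0% = DMSO wells and 100% = reporter-only cells lacking LRH-1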
SRC2 inh: human SRC2 (NCOA2) inhibition; Q15596; HEK293 GAL4-SRC2 luciferase reporter, luminescence; inhibition, % at 9 µM; 370,000 tested, 0.17% active; AID 651957;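 active = inhibition above the mean inhibition of all tested compounds plus 3 SD, set per campaign, cut at about 52% in these data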;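 note: 0% = DMSO treated cells and 100% = cells given Gossypol at 36 µM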
LMP1 NFkB inh: reduces LMP1-driven NF-kappaB luciferase signal. LMP1-induced NF-kappaB luciferase reporter cells, luminescence. inhibition, % at 12.5 µM. AID 504558. 350,000 tested, 0.69% active; in the data active = inhibition above about 41%;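 note: 0% = neutral control wells and 100% = reference inhibitor control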
An asterisk follows results filed as active; i = inactive; · = no result given. Rows were chosen to be rich in hits. Some 0.78% of all compounds tested hit in one or more screens of this group.

SMILES	NCOA1 inh	NCOA3 inh	NR5A2 inv ag	SRC2 inh	LMP1 NFkB inh
CCOc1ccc(-n2c(SCC(=O)Nc3ccc(Oc4ccccc4)cc3)nnc2-c2ccncc2)cc1	·	·	·	0	·
Oc1ccc(C=NNC(=S)Nc2ccccc2)nc1	-23	-30	32	-29	51*
CC(C)c1cc(C(C)C)c(S(=O)(=O)N2CCCC(C(=O)N3CCN(Cc4ccccc4)CC3)C2)c(C(C)C)c1 (configuration not stated)	·	·	·	3	·
CN(C)C(=O)C[C@H]1CC[C@H]2[C@H](COc3ccc(NC(=O)C4CC4)cc3C(=O)N2C)O1	·	·	·	-18	·
COc1ccc(CS(=O)(=O)/C(Cl)=C(/Cl)C(=O)Nc2ccc(OC)nc2)cc1	-82	27	17	·	91*
COc1ccc(C2=NN(C(=O)CSC3=NN4CCCC(=O)N=C4S3)C(c3cccc(OC)c3OC)C2)cc1 (configuration not stated)	3	6	-19	3	77*
NC(=O)CC(NC(=O)Cc1cccc2ccccc12)c1ccc(NCc2ccc(F)cc2)c([N+](=O)[O-])c1 (configuration not stated)	-3	-20	-4	4	52*
O=C(CN1C(=O)c2ccccc2S1(=O)=O)c1ccc(OC(F)F)cc1	36	12	31	·	82*
COc1cc(OC)cc(C(=O)NNC(=O)c2ccc3ccccc3n2)c1	-14	-16	3	-10	13
O=C1CN2C(=Nc3ccc(Br)cc3C2c2ccccc2)CCN1 (configuration not stated)	6	26	9	19	-2
COc1ccc(N2CCN(CCNC(=O)CCCn3c(=O)[nH]c4cc(Cl)ccc4c3=O)CC2)cc1	-4	-2	-1	-12	81*
COc1cc2oc(=O)cc(-c3ccc(-c4ccc(N(C)C)cc4)cc3)c2c(OC)c1OC	18	21	5	30	42*
O=C(NCCc1c[nH]c2ccccc12)OCc1cn(Cc2ccc(F)c(F)c2)nn1	·	·	·	-3	·
CN(C)CCNC(=O)c1cccc2nc3c(ccc4ccccc43)nc12	66*	32	33	-80	3
CCn1c(SCC(=O)Nc2ccccc2-c2ccccc2)nnc1-c1cnccn1	·	·	·	-4	·
COc1ccc(NC(=O)NCCN2CCc3ccccc3C2)cc1	-13	-9	6	-13	82*
N=c1c2c(n(Cc3ccc(Cl)cc3)c3c1CCC3)CCC2	48	70*	92*	2	15
CN(C)CCN1C(=O)c2cccc3cc([N+](=O)[O-])cc(c23)C1=O	31	-30	82*	i	58*
O=c1ccc2ccccc2c2ccccc12	64*	75*	93*	70*	·
Cc1ccc2nc(-c3ccc(O)c(O)c3)cn2c1	-114	-123	-125	-64	3
Cc1onc(-c2ccccc2Cl)c1-c1nc(-c2ccccn2)no1	-1	-3	49	10	-1
COc1ccc(S[C@]2(C(=O)N3CCN(c4ncccn4)CC3)CC(=O)N(c3ccc(Cl)cc3)[C@@H]2c2ccc(OC)cc2)cc1	·	·	·	-5	·
CC(C)(C)c1ccc(C(=O)CCC(=O)OCC(=O)NCCc2ccc(S(N)(=O)=O)cc2)cc1	-3	-2	26	54*	-4
CCOC(=O)c1ccc(-c2ccc(N3C(c4cccc(OC)c4)=Cc4ccc(F)cc4C3CC(C)=O)cc2)cc1F (configuration not stated)	·	·	21	60*	·
C=CCSc1nccc(-c2cc(Cl)sc2Cl)n1	-1	-22	-7	-4	84*
SMILES	NCOA1 inh	NCOA3 inh	NR5A2 inv ag	SRC2 inh	LMP1 NFkB inh
CCOc1cc(/C=C2\COc3ccccc3C2=O)cc(Br)c1OCC(=O)N(C)C	35	42	25	57*	11
COc1cc(C2c3cc4c(cc3C(OC3OC5COC(c6cccs6)OC5C(O)C3O)C3COC(=O)C23)OCO4)cc(OC)c1O (configuration not stated)	81*	77*	65	-3	75*
COc1ccc(-c2cn3nc4c(nc3n2)CCCC4)cc1	-85	-56	-65	-81	62*
C=CC(=O)N1C/C(=C/c2ccc(F)cc2)C(=O)/C(=C\c2ccc(F)cc2)C1	i	-201	60	96*	89*
CC(=O)Nc1ccc(C(=O)N/N=C/c2cc(Br)cc(Br)c2O)cc1	17	34	-9	11	3
CC(C)(S)[C@@H](N)C(=O)O	7	5	6	-5	55*
O=C1/C(=C/c2ccncc2)CCC/C1=C\c1ccncc1	-165	-22	30	74*	85*
Cc1c(C)c2cccnc2c2ncccc12	42	54	87*	·	86*
NC(=S)N=Nc1ccc(NN=C(N)N)cc1	7	20	1	-2	86*
Cc1ccc(C)c(N2CCN(S(=O)(=O)c3ccc4c(c3)CCN4C(=O)CCC(=O)O)CC2)c1	1	3	-3	0	86*
NC(Cc1ccc(Cl)cc1)c1csc(NC(=O)NCCc2ccccc2)n1 (configuration not stated)	15	-13	-14	3	·
O=C(Nc1cccc(-c2ccc(N3CCCCC3)nn2)c1)c1ccc(Br)o1	-112	-77	-98	-55	-5
Cc1cccc(N(Cc2ccccc2)C(=O)CCl)c1	2	26	33	60*	2
CN(C)c1cccc(C(=O)Nc2nc3ccccc3[nH]2)c1	-74	-94	-113	1	44*
COc1ccc(/C=C2\COc3ccccc3C2=O)cc1OC	-14	12	-12	-10	2
Cc1cc(NC(=O)CSc2nnc(-c3ccccc3C)n2C)no1	1	-1	10	-14	2
O=C(OC12CCCN(C1)/C(=C/c1ccncc1)C2)c1ccccc1 (configuration not stated)	·	·	·	7	·
CNS(=O)(=O)c1cccc(C(=O)OCC(=O)NC(C)CCc2ccccc2)c1 (configuration not stated)	-2	0	-14	-14	42*
C#CCN(C[C@@H]1[C@@H](OC(=O)NCc2ccccc2F)[C@@H](OC(=O)NCc2ccccc2F)Cn2c(=O)ccc(=O)n21)S(=O)(=O)c1ccc(C)cc1	5	36	25	22	61*
Cc1ccc2nc(-c3ccccc3)cn2c1	28	36	11	67*	72*
CCn1nc([N+](=O)[O-])c(C(C#N)c2nc3cc(C(F)(F)F)ccc3s2)c(Cl)c1=O (configuration not stated)	-45	62*	14	-11	7
CCOc1cc2c(cc1OCC)C(c1ccc(OC)cc1)N(c1ccccc1)C(=O)C2 (configuration not stated)	-28	-33	76*	-21	-6
COc1ccc(-c2nc(CS(=O)CC(=O)NCc3ccco3)c(C)o2)cc1 (configuration not stated)	-9	-28	16	-25	-5
COC(=O)c1ccc2nc(-c3ccc4c(c3)OCO4)cn2c1	-84	-56	-134	-28	48*
COc1ccc(/C=C2\CC3(OC(=O)C4CCCCC4)CCCN2C3)cc1 (configuration not stated)	·	·	·	2	·
COc1ccc(C(NC(=O)C(C)C)c2ccc3cccnc3c2O)cc1 (configuration not stated)	22	32	70	27	24
CS(=O)(=O)c1ccc(S(=O)CC(=O)OCc2ccccc2)c([N+](=O)[O-])c1 (configuration not stated)	-15	-29	18	-118	49*
Cc1ccc(-c2nnc(SCC(=O)Nc3ccccc3F)o2)cc1	33	9	32	62*	79*
CCC(C)NS(=O)(=O)c1ccc(OCC(=O)NCc2ccco2)cc1 (configuration not stated)	5	5	-5	-12	-5
CCC(=O)N[C@H]1C[C@@H]2O[C@@H](CO)CC[C@@H]2O[C@@H]1CCc1ccc(-c2cccc(OC)c2)cc1	·	·	·	7	·
